Bioassay records from PubChem.
ROC1-CUL1 inh: human ROC1-CUL1 E3 ligase inhibition. P62877+Q13616. in vitro K48 di-Ub FRET, acceptor:donor ratio, 45 min. inhibition, % at 10 µM. actives 0.6% (n = 140,000). AID 1347404; in the data active = inhibition above about 25%
Numbers without * were called inactive. The full list was thinned out, with hits kept by preference.

SMILES	ROC1-CUL1 inh
c1cc(CN2CCc3[nH]nc(-c4ccc5c(c4)OCO5)c3C2)cs1	-0.2
CCc1nn(-c2cc(Oc3ccc(Cl)cc3)nc(SC)n2)c(N)c1C#N	11.1
CN=C1S/C(=C\c2ccc(-c3ccc(Cl)cc3C(=O)O)o2)C(=O)N1C	2.6
CCc1nnc(NC(=O)CCSCCC(=O)Nc2nnc(CC)s2)s1	37.1*
CCOC(=O)N1CCN(Cc2ccc3c(c2)CN(C(=O)CC2=CCCCC2)CCO3)CC1	-5.7
N=c1oc2c(Br)cc(Br)cc2cc1-c1nc(-c2cccs2)cs1	-4.1
Cc1ccccc1Cn1nc(C)c(NC(=O)c2cc3nc(-c4ccc(Cl)s4)cc(C(F)(F)F)n3n2)c1C	2.5
C=CCn1c(CSc2nc(C)cc(C)n2)nnc1SCC(=O)Nc1ccc(C(=O)OCC)cc1	2.8
O=C(Nc1ccc2oc(-c3ccccc3Br)nc2c1)c1ccc(Br)cc1	-5.1
O=C(CSc1nc2ccccc2c(=O)[nH]1)c1ccc(O)c(O)c1	103.2*
COc1ccc(NC(=O)CSc2nc(-c3ccc4c(c3)OCO4)ccc2C#N)cc1OC	15.3
Nc1ccc(/C=C\c2ccc(-n3nc4ccc5c(S(=O)(=O)O)cccc5c4n3)cc2S(=O)(=O)O)c(S(=O)(=O)O)c1	67.8*
O=C(COC(=O)c1ccc(NC(=O)c2ccc(Cl)cc2)cc1)c1cccc([N+](=O)[O-])c1	2.1
CCOC(=O)C1(C(F)(F)F)N=C(c2ccc(F)cc2)OC(N2CCCCC2)=N1 (centres undefined)	-5.4
CC1CCc2c(sc(NC(=O)c3ccccc3F)c2C(N)=O)C1 (centres undefined)	-9.4
O=C(Nc1ccc(I)cc1C(=O)N1CCCC1)c1ccc(Cl)cc1Cl	-2.7
Cc1ccc2nc(N3C(=O)C(=O)C(C(=O)c4cc5ccccc5o4)C3c3ccccc3)sc2c1 (centres undefined)	-3.2
Cc1ccc(N2NC(=O)/C(=C/c3ccc(F)cc3)C2=O)cc1	71.3*
O=C(O)CSC1=C(SCC(=O)O)C(=O)C(SCC(=O)O)=C(SCC(=O)O)C1=O	102.4*
N#Cc1ccccc1NC(=O)c1sc2nc3c(cc2c1N)CCCCCC3	0.2
COc1cc(/C=C2/C(=O)NN(c3ccc(Br)cc3)C2=O)cc(Br)c1OC	7.1
O=C1NN(c2ccc(Cl)cc2)C(=O)/C1=C/c1ccc(Br)cc1	53.4*
CCOc1ccc(/C=C2/C(=O)NN(c3cccc(F)c3)C2=O)cc1OC	-4.8
CCOC(=O)C1=C(c2ccccc2)N=c2s/c(=C/c3ccccc3O)c(=O)n2C1c1cccc(OC)c1 (centres undefined)	0.9
CCC(COC)NC(=O)c1cc(COc2cccc3cnccc23)on1 (centres undefined)	13.5
SMILES	ROC1-CUL1 inh
O=c1sc(C=C2C=Nc3ccccc32)c(O)n1Cc1ccccc1	1.0
Cc1[nH]nc2c(=O)c(Br)cc(Br)cc12	6.9
Nn1c(SCC(=O)c2ccccc2)nc2sc3c(c2c1=O)CCCC3	-5.3
O=C1S/C(=C/c2ccc(-c3cccc(Cl)c3)o2)C(=O)N1CN1CCCCC1	-11.8
CCn1ccnc1CN1CCC2(CCCN(CC(C)(C)C)C2)C1 (centres undefined)	5.4
COc1ccc(-c2[nH]nc3c2C(c2ccc(OC)c(CSC4=NCCS4)c2)C(C#N)C(=N)O3)cc1 (centres undefined)	13.8
COc1cc(CO)cc(Br)c1OCC(=O)O	-0.7
Cc1ccc(NC(=O)CCCOc2ccc(Cl)cc2Cl)cc1[N+](=O)[O-]	0.0
CCOc1cccc(CNc2ccc(O)cc2)c1OCc1ccccc1Cl	-2.8
Cc1ccc(N2C(=O)/C(=C/c3cccn3-c3ccc(N(C)C)cc3)C(=O)NC2=S)cc1C	34.7*
O=C1CC(=Nc2cccc3cc(S(=O)(=O)O)ccc23)c2ccccc2C1=O	79.8*
O=C1C(=O)N(c2nnc(SCc3ccccc3F)s2)C(c2ccc(F)cc2)C1C(=O)c1cc2ccccc2o1 (centres undefined)	3.2
COc1ccc(C(=O)N2CCC(N3CCCC(C(=O)NC4CC4)C3)CC2)o1 (centres undefined)	-0.6
COC(=O)c1cc(NC(=O)CSc2nnc(Cc3ccccc3)o2)ccc1Cl	10.6
CC1=NN(c2ccc(C)cc2)C(O)C1 (centres undefined)	75.0*
COC(=O)c1ccc(/C=C2\SC(=Nc3ccc(Cl)cc3)N(C)C2=O)cc1	0.0
C=CC[C@](O)(c1ccccc1)[C@@H](O)c1ccccc1	7.8
O=C1OC2(CCCC2)OC(=O)C1=Cc1ccc(Nc2ccc(F)cc2)o1	6.8
Cc1ccc(NC(=O)CN2C(=O)S/C(=C\c3ccc(N4CCCC4)c(F)c3)C2=O)c(C)c1	-5.6
CCNS(=O)(=O)c1cc(C(=O)NC2CC2)ccc1OC	6.4
CC(=O)Nc1nc(Cl)cn(-c2ccc(C)cc2)c1=O	5.7
COc1ccc(/C=C/C(=O)Oc2cccc(/C=N\NC(=O)C3C(=O)NCC3c3ccccc3)c2)cc1 (centres undefined)	4.2
N#CC1=C(C(F)(F)F)CC(c2ccco2)=NC1=S	90.8*
COCCN(Cc1ccccn1)C(Cc1ccccc1)C1CCN(Cc2cc(OC)ccc2O)CC1 (centres undefined)	-4.5
O=C(/C=C/c1ccco1)CCN1CCCCC1	16.1
SMILES	ROC1-CUL1 inh
CCn1c(C)nc2cc(C(=O)O)ccc21	3.3
O=C1C(=Nc2ccc(Cl)c(Cl)c2)CC(=NS(=O)(=O)c2ccc(Cl)cc2)c2ccccc21	-14.5
CC1CCc2c(sc(NC(=O)C34CC5CC(CC(C5)C3)C4)c2C#N)C1 (centres undefined)	-2.4
COc1cc(C2c3c(n[nH]c3C(C)C)OC(=N)C2C#N)ccc1O (centres undefined)	-1.4
Cn1cc(CN2CCC(C(N)=O)CC2)c(-c2cccc(Cl)c2)n1	-3.0
NS(=O)(=O)c1ccc(-c2ccc(/C=C3\C(=O)NC(=S)N(c4cccc5ccccc45)C3=O)o2)cc1	4.5
O=C1NN(c2ccc(I)cc2)C(=O)/C1=C\c1ccc(-c2ccc(Br)cc2C(=O)O)o1	45.0*
COC12C=CC(CC1)C1=C2C(=O)c2c(OC(=O)c3ccccc3)ccc(OC(=O)c3ccccc3)c2C1=O (centres undefined)	70.8*
CCc1ccc(N2NC(=O)/C(=C/c3cccc(Br)c3)C2=O)cc1	39.9*
CCN1C(=O)C(CC(=O)Nc2cccc(C)c2)SC1=Nc1ccc(OC)cc1OC (centres undefined)	2.0
COc1cc(/C=C2\C(=O)NN(c3ccccc3)C2=O)cc(Cl)c1OCCCOc1cccc(C)c1	22.7
Cc1ccc(C(=O)NCCC2CN(c3cnn(C)c(=O)c3)CCO2)s1 (centres undefined)	-2.0
O=C(CSc1ccc(Br)cc1)OCC(=O)c1ccccc1	0.3
COc1ccccc1N1CCN(/N=C2/C(=O)Nc3ccccc32)CC1	7.5
FC(F)(F)c1cc(Cl)c2nc(-c3ccc(Cl)cc3)cn2c1	-1.4
O=C(C1=C(c2ccccc2)OC(Cl)(Cl)N(c2ccccc2)C1=O)c1ccccc1	-5.4
COC(=O)COc1ccc(S(=O)(=O)NC(C)(C)C)cc1	2.4
Cc1cc(N2CCOCC2)c2c(N)c(Br)cc(C)c2n1	-0.8
CC1=NN(c2ccccc2)C(=O)C1c1ccccc1 (centres undefined)	2.8
CCC(O)c1ccc(-c2cccc(-c3ccn[nH]3)c2)cc1 (centres undefined)	2.9
Cc1cccc(N2C(=O)/C(=C/c3cccn3-c3cccc(C(F)(F)F)c3)C(=O)NC2=S)c1	0.4
NS(=O)(=O)c1ccc(-c2ccc(/C=C3/C(=O)NN(c4cccc(F)c4)C3=O)o2)cc1	43.6*
O=[N+]([O-])c1cccc(/C=C/C=Nc2ccc3oc(-c4cccc(Cl)c4)nc3c2)c1	0.0
